Test results reported in PubChem BioAssay (NCATS).
Results filed as inconclusive are left out. Where a call stands in place of a potency, no number is given. Activity calls are given as the source filed them. Unless noted, calls come from the whole dose curve; as a rule, active = well fitted curve in the direction sought with a large enough effect; inconclusive = small, poorly fitted or top-dose-only effect, or another doubt; inactive = no such curve, though single readings can be large; an effect the other way counts as inactive or inconclusive.

Assays:
[1] = NS1 protein of Zika virus - qHTS assay to identify small molecule inhibitors in human HEK 293 cells (AID 1347053); note: nearly all actives have a fitted effect of over 55% in size; note: potency is the fitted concentration of half-maximal effect
Outline: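 Inhibition of NS1 expression was scored in HEK 293 cells given compound 1 h ahead of MR766 virus (MOI = 0.5). Following 24 h at 37 C, two anti-NS1 antibodies generated a TR-FRET signal, scaled between uninfected and infected controls.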

[2] = qHTS of pediatric cancer cell lines to identify multiple opportunities for drug repurposing: Primary screen for TC32 cells (AID 1347089); note: nearly all actives have a fitted effect of over 60% in size
Outline: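 A viability screen of TC32 cells was run over 48 h, with primary MIPE doses spanning 0.78 nM–46 µM and NPC doses 0.59 nM–46 µM. ATP luminescence (CellTiter-Glo) served as the read-out.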

[3] = qHTS of pediatric cancer cell lines to identify multiple opportunities for drug repurposing: Primary screen for DAOY cells (AID 1347090); note: nearly all actives have a fitted effect of over 55% in size; note: potency is the fitted concentration of half-maximal effect
Outline: (§1)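 Cell viability, CellTiter-Glo luminescence; 500-1,000 cells/well, 8- or 11-point titration, 48 h compound exposure at 37 degrees C, 5% CO2. Controls: DMSO neutral, bortezomib 2.3 µM final as positive.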

[4] = qHTS of pediatric cancer cell lines to identify multiple opportunities for drug repurposing: Primary screen for NB-EBc1 cells (AID 1347095); note: potency is the fitted concentration of half-maximal effect
Outline: (§2)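 Phenotypic viability qHTS, 48 h compound exposure, CellTiter-Glo luminescence read-out; multi-concentration dosing so that potency and efficacy derive directly from the primary screen's curves.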

[5] = qHTS for Inhibitors of the Functional Ribonucleoprotein Complex (vRNP) of Lassa (LASV) Arenavirus: LASV Primary Screen - GLuc reporter signal (AID 1347082; calls by dose curve; tested in HEK293 reporter line; note: series mostly up to about 57 µM; nearly all actives have a fitted effect of over 60% in size)
[6] = qHTS for Inhibitors of the Functional Ribonucleoprotein Complex (vRNP) of Lymphocytic Choriomeningitis Arenaviruses (LCMV): Viability assay - alamar blue signal for LCMV Primary Screen (AID 1347085; calls by dose curve; tested in HEK293 reporter line; note: series mostly up to about 57 µM; nearly all actives have a fitted effect of over 80% in size)
[7] = biological target: Nucleoprotein (Lymphocytic choriomeningitis virus (strain Armstrong)) (UniProt P09992); assay: qHTS for Inhibitors of the Functional Ribonucleoprotein Complex (vRNP) of Lymphocytic Choriomeningitis Arenaviruses (LCMV): LCMV Primary Screen - GLuc reporter signal (AID 1347086; calls by dose curve; note: series mostly up to about 57 µM; nearly all actives have a fitted effect of over 70% in size)
Sequence of Nucleoprotein (Lymphocytic choriomeningitis virus (strain Armstrong)) (P09992 whole entry, looked up): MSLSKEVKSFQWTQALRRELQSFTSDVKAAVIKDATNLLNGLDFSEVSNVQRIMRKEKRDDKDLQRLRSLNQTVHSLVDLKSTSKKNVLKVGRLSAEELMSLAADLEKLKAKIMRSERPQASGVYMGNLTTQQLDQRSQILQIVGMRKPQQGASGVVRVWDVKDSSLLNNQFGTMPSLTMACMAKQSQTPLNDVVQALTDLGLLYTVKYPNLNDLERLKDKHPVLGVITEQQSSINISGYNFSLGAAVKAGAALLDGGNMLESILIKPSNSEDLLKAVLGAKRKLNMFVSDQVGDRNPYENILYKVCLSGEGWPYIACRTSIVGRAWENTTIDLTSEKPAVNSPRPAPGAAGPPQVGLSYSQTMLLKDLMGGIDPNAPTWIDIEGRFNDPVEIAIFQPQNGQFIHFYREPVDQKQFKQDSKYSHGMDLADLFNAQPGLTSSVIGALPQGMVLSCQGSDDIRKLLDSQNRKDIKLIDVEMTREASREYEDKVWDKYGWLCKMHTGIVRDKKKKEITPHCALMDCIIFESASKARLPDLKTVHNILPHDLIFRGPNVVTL

[8] = qHTS of pediatric cancer cell lines to identify multiple opportunities for drug repurposing: Primary screen for SJ-GBM2 cells (AID 1347091); note: potency is the fitted concentration of half-maximal effect
Outline: as §1

[9] = qHTS of pediatric cancer cell lines to identify multiple opportunities for drug repurposing: Primary screen for BT-37 cells (AID 1347094); note: potency is the fitted concentration of half-maximal effect
Outline: as §2

[10] = qHTS of pediatric cancer cell lines to identify multiple opportunities for drug repurposing: Primary screen for NB1643 cells (AID 1347099); note: nearly all actives have a fitted effect of over 50% in size; note: potency is the fitted concentration of half-maximal effect
Outline: as §2

[11] = qHTS of pediatric cancer cell lines to identify multiple opportunities for drug repurposing: Primary screen for A673 cells (AID 1347092); note: nearly all actives have a fitted effect of over 45% in size; note: potency is the fitted concentration of half-maximal effect
Outline: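 Titration-based qHTS on A673 cells: MIPE compounds spanned 11 points (0.78 nM to 46 µM final), NPC compounds 8 points (0.59 nM to 46 µM final). Viability after 48 h was measured by ATP luminescence.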

[12] = qHTS of pediatric cancer cell lines to identify multiple opportunities for drug repurposing: Primary screen for SK-N-MC cells (AID 1347093); note: potency is the fitted concentration of half-maximal effect
Outline: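 Metabolically active cells were quantified by ATP-dependent luminescence (CellTiter-Glo, 15 min at room temperature) following 48 h treatment. Cells had been plated at 500-1,000 per well and settled for 5 h beforehand.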

[13] = qHTS of pediatric cancer cell lines to identify multiple opportunities for drug repurposing: Primary screen for U-2 OS cells (AID 1347096); note: nearly all actives have a fitted effect of over 50% in size
Outline: (§3)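 Cells (500-1,000/well) rested 5 h, then received compounds for 48 h; metabolically active cells were measured by CellTiter-Glo luminescence. Final concentrations spanned up to 46 µM (MIPE, 11-point) or 0.59 nM-46 µM (NPC, 8-point) in primary screens, 11-point in follow-ups.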

[14] = qHTS of pediatric cancer cell lines to identify multiple opportunities for drug repurposing: Primary screen for SK-N-SH cells (AID 1347098); note: nearly all actives have a fitted effect of over 65% in size; note: potency is the fitted concentration of half-maximal effect
Outline: as §3

[15] = qHTS for Inhibitors of the Functional Ribonucleoprotein Complex (vRNP) of Lassa (LASV) Arenavirus: Viability assay - alamar blue signal for LASV Primary Screen (AID 1347083; calls by dose curve; tested in HEK293 reporter line; note: series mostly up to about 57 µM; nearly all actives have a fitted effect of over 80% in size)
[16] = qHTS of pediatric cancer cell lines to identify multiple opportunities for drug repurposing: Primary screen for Saos-2 cells (AID 1347097); note: nearly all actives have a fitted effect of over 40% in size; note: potency is the fitted concentration of half-maximal effect
Outline: as §2

SMILES	Potency [1]	Potency [2]	Potency [3]	Potency [4]	Potency [5]	Potency [6]	Potency [7]	Potency [8]	Potency [9]	Potency [10]	Potency [11]	Potency [12]	Potency [13]	Potency [14]	Potency [15]	Potency [16]
C[C@H](CN1CCOCC1)C(C(=O)N1CCCC1)(c1ccccc1)c1ccccc1	inactive	inactive	inactive	inactive												
O=C(N[C@@H]1N=C(c2ccccc2F)c2cccc3c2N(CC3)C1=O)c1cc2ccccc2[nH]1	inactive	inactive		inactive	inactive	inactive	inactive	inactive	inactive	inactive						
CN(C)C(=O)Oc1cc(OC(=O)N(C)C)cc(C(O)CNC(C)(C)C)c1 (stereo not given)	inactive	inactive		inactive	inactive	inactive	inactive	inactive	inactive	inactive	inactive	inactive	inactive	inactive		
CCCN(CCC)CCc1c[nH]c2ccccc12	inactive			inactive	inactive	inactive	inactive	inactive	inactive	inactive			inactive	inactive	inactive	
COc1cc(CC(C)N)c(OC)cc1Br (stereo not given)	inactive		inactive		inactive		inactive	inactive		inactive		44.9 µM (active)	inactive			35.7 µM (active)
CCN(Cc1ccc(Cl)nc1)/C(=C/[N+](=O)[O-])NC	inactive			inactive	inactive	inactive	inactive	inactive	inactive	inactive	inactive	inactive	inactive	inactive	inactive	inactive
C=CCOC(Cn1ccnc1)c1ccc(Cl)cc1Cl (stereo not given)	inactive		inactive	inactive	inactive	inactive	inactive	inactive	inactive	inactive		inactive	inactive	inactive	inactive	inactive
O=C(CCl)c1ccc(Cl)cc1Cl	inactive				inactive	inactive	inactive				26.6 µM (active)				inactive	
Clc1ccc(CO/N=C(\Cn2ccnc2)c2ccc(Cl)cc2Cl)c(Cl)c1	inactive				inactive	inactive	inactive			inactive					inactive	
CCC(=O)C(CCN(C)C)(c1ccccc1)c1ccccc1	inactive		inactive	inactive	inactive			inactive	inactive	inactive	inactive	inactive			inactive	inactive
CC(=O)Oc1ccc(C2(c3ccc(OC(C)=O)cc3)Oc3ccccc3NC2=O)cc1					inactive											
CC(C(O)c1ccccc1)N(C)CCOC(c1ccccc1)c1ccccc1 (stereo not given)					inactive											
CN(C)CCc1c[nH]c2cccc(O)c12	inactive		inactive	inactive	inactive	inactive	inactive	inactive	inactive	inactive			inactive	35 µM (active)	inactive	inactive
COc1cccc2c1C(=O)c1c(O)c3c(c(O)c1C2=O)C[C@@](O)(C(=O)CO)C[C@@H]3O[C@H]1C[C@H](N)[C@H](O[C@@H]2CCCCO2)[C@H](C)O1					inactive											
CC(C)NCC(O)c1ccc(N)c(C#N)c1 (stereo not given)	inactive			inactive	inactive	inactive	inactive	inactive	inactive	inactive	inactive	inactive	inactive	inactive	inactive	inactive
CC(Cc1ccccc1)NCc1ccccc1Cl (stereo not given)	inactive		inactive	inactive	inactive	inactive	inactive	inactive	inactive	inactive				inactive	inactive	
Clc1ccc(CSC(Cn2ccnc2)c2ccc(Cl)cc2Cl)cc1 (stereo not given)	inactive					inactive	inactive				26.6 µM (active)	33.5 µM (active)		34.4 µM (active)		
COc1ccc(CN2CCNCC2)c(OC)c1OC	inactive			inactive	inactive	inactive	inactive	inactive	inactive	inactive	inactive	inactive	inactive	inactive	inactive	inactive
CNC(C)Cc1ccc2c(c1)OCO2 (stereo not given)	inactive		47.4 µM (active)	inactive	inactive	inactive	inactive	inactive	inactive	inactive			inactive	inactive	inactive	

SMILES	Potency [1]	Potency [2]	Potency [3]	Potency [4]	Potency [5]	Potency [6]	Potency [7]	Potency [8]	Potency [9]	Potency [10]	Potency [11]	Potency [12]	Potency [13]	Potency [14]	Potency [15]	Potency [16]
N#Cc1nn(-c2c(Cl)cc(C(F)(F)F)cc2Cl)c(N)c1S(=O)C(F)(F)F (stereo not given)	inactive	inactive							inactive	inactive	inactive					
CCC(OC(C)=O)C(CC(C)NC)(c1ccccc1)c1ccccc1 (stereo not given)	inactive			inactive	inactive				35.9 µM (active)		27.6 µM (active)	31 µM (active)				43.7 µM (active)
CC[C@]1(O)CC[C@H]2[C@@H]3CCC4=CCCC[C@@H]4[C@H]3CC[C@@]21C	inactive				inactive		inactive		inactive	inactive			inactive			
C[C@]12Cc3nonc3C[C@@H]1CC[C@@H]1[C@@H]2CC[C@@]2(C)[C@H]1CC[C@]2(C)O	inactive	inactive			inactive	inactive	inactive			inactive			inactive	inactive		
O=C(O)C(Cc1cc(I)c(O)c(I)c1)c1ccccc1 (stereo not given)					inactive											
C[C@H](N)[C@H](O)c1ccc(O)c(O)c1	inactive		inactive		inactive			inactive	inactive	inactive						
Oc1ccc2[nH]cc(CCCCN3CC=C(c4ccccc4)CC3)c2c1	inactive				inactive	inactive	inactive			inactive					inactive	inactive
CC[C@H](O)C(C[C@H](C)N(C)C)(c1ccccc1)c1ccccc1	inactive	inactive		inactive				inactive	inactive	inactive		62.3 µM (active)	inactive			inactive
C[C@H]1C(=O)O[C@@H]2CCN3CC=C(COC(=O)[C@](C)(O)[C@]1(C)O)[C@H]23	inactive			29.9 µM (active)	inactive	inactive	inactive	inactive	inactive	inactive	inactive		inactive	inactive	inactive	inactive
C[N+]1(C)[C@@H]2CC[C@H]1CC(OC(=O)C(CO)c1ccccc1)C2 (stereo not given in full)	inactive			inactive	inactive	inactive	inactive	inactive	inactive	inactive	inactive				inactive	inactive
Clc1ccc(C(OCCN2CCCCC2)c2ccccc2)cc1 (stereo not given)	inactive				inactive	inactive	inactive			inactive					inactive	inactive
Nc1ccc(Cl)cc1C(=O)c1ccccc1F	inactive		inactive		inactive	inactive	inactive	inactive	inactive	inactive			inactive		inactive	
O=C1NCN(c2ccccc2)C12CCN(CCCOc1ccc(F)cc1)CC2	inactive		inactive	inactive	inactive	inactive	inactive		17.4 µM (active)	inactive	inactive	inactive	inactive		inactive	
CC[n+]1c(-c2ccccc2)c2cc(N)ccc2c2ccc(N)cc21	inactive		0.841 µM (active)					2.66 µM (active)	2.46 µM (active)	11.9 µM (active)	3.35 µM (active)	2.11 µM (active)		7.7 µM (active)		13.3 µM (active)
COc1ccc2c(C(=O)c3ccc(Cl)cc3)c(C)n(CC(=O)O)c2c1	inactive		21.1 µM (active)					inactive	inactive	inactive		8.41 µM (active)		inactive		inactive
c1ccc2c(c1)Sc1ccccc1N2CC1CN2CCC1CC2 (stereo not given)	3.16 µM (active)			inactive	inactive			23.7 µM (active)	27.6 µM (active)	23.7 µM (active)	13.3 µM (active)			27.3 µM (active)		26.6 µM (active)
CC(C)(C)OC(=O)c1ncn2c1[C@@H]1CCCN1C(=O)c1c(Br)cccc1-2	inactive	inactive	inactive	inactive	inactive	inactive		inactive	inactive	inactive	inactive	inactive	inactive	inactive	inactive	inactive
CCO[C@H]1O[C@@H]2OC3(C)CC[C@H]4[C@H](C)CC[C@@H]([C@H]1C)[C@@]24OO3	inactive	inactive			inactive			inactive	inactive	inactive	inactive	4.73 µM (active)				
CCN(CC)CCSC(=O)C(c1ccccc1)c1ccccc1					inactive	inactive	inactive								inactive	
